# High-throughput results: PubChem BioAssay, NMMLSC
# Shown are actives, neighbours in structure and some others; about 0.38% of the full set was active somewhere.
# HRas wt GTP bind – modulators of GTP binding to HRas wildtype, primary screen, biochemical, bead-based flow cytometry, multiplex; GST-Ras wt beads, Bodipy-FL-GTP binding; actives lie on both sides; GTPase HRas (Homo sapiens), P01112; AID 759, 2007; 190,000 compounds, 0.14% hits; GTP binding activity, % at 10 µM;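 active = GTP binding activity at least 20% away from the 100% baseline, either lowered as inhibitor or raised as activator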;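 note: 0% = unlabeled GTP competition control and 100% = no-compound control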
# Target sequence (P01112 whole entry, looked up): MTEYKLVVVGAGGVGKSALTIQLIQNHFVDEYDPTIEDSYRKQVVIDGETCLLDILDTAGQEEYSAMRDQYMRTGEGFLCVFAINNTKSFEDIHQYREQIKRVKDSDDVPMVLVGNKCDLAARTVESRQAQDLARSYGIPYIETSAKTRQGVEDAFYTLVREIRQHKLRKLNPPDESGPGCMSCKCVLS
# Rac1 wt modul – wildtype Rac1 GTP binding modulators, primary screen, biochemical, GST-Rac1 beads, flow cytometry, multiplex. 190,000 compounds, 0.27% hits. fluorescent GTP binding; actives lie on both sides; 0 = cold GTP competed, 100 = untreated. GTP binding activity (% of control), % at 10 µM. Ras-related C3 botulinum toxin substrate 1 (Homo sapiens), P63000;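 active = GTP binding activity at least 20 points away from the 100% control level, either lower or higher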
# Rab7 wt modul – modulators of GTP binding to Rab7, primary screen, biochemical, wildtype, multiplex bead flow cytometry. Rab7 GTPase wild type (dog), Bodipy-FL-GTP binding. GST-Rab7 beads, fluorescent GTP binding; actives lie on both sides; untreated = 100%, excess cold GTP = 0%. GTP binding activity (percent of control), % at 10 µM. 190,000 compounds, 0.055% hits. AID 758, 2007;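 active = fluorescent GTP binding to Rab7 beads changed by at least 20 points from the 100% baseline, either direction, mostly lower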;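 note: median green fluorescence of bound Bodipy-FL-GTP per Rab7 bead population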
# Rac1 mut GTP – GTP binding modulators of activated mutant Rac1, primary screen, biochemical, bead-based flow cytometry, multiplex, fluorescent GTP | Ras-related C3 botulinum toxin substrate 1 (Homo sapiens), P63000 | GST-Rac1 activated beads; actives lie on both sides; 100% means binding = to untreated wells | percent activity (GTP binding), % at 10 µM | 190,000 compounds, 0.11% hits;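 active = GTP binding at least 20 percentage points away from the 100% baseline, in either direction, so actives lie on both sides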
# Cdc42 wt GTP – modulators of GTP binding to wildtype Cdc42, primary screen, biochemical, multiplex bead flow cytometry, Bodipy-GTP | 190,000 compounds, 0.2% hits | percent activity (GTP binding), % at 10 µM | Cell division control protein 42 homolog (Homo sapiens), P60953 | GST-Cdc42 beads; actives lie on both sides;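 active = percent activity GTP binding at least 20 points away from the 100% baseline, either down as inhibitor or up as activator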;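 note: median bead fluorescence of bound Bodipy-FL-GTP at 100 nM; 0% = excess unlabeled GTP control and 100% = no compound control; below 100% means less GTP binding so inhibitor and above means activator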
# Target sequence (P60953 whole entry, looked up): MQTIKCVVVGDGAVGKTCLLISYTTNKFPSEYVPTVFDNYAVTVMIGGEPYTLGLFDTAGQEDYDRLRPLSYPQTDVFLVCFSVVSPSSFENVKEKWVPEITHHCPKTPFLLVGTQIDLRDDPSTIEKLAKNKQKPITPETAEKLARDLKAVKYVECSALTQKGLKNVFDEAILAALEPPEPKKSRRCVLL
# Rab2 wt GTP – modulators of GTP binding to Rab2A wildtype, primary screen, biochemical, dog, bead-based flow cytometry, multiplex | 190,000 compounds, 0.19% hits | Ras-related protein Rab-2A (Canis lupus familiaris), P61105 | AID 760, 2007 | GTP binding activity, % at 10 µM | GST-Rab2 wt beads, Bodipy-GTP binding;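 active = GTP binding activity at least 20 points away from 100%, either lowered or raised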;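 note: 0% = beads with excess unlabeled GTP and 100% = no-compound control corrected for plate trend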
# Numbers without * were called inactive; . = no result given; [ ] = dose if it differs, or a comment.
SMILES,HRas wt GTP bind,Rac1 wt modul,Rab7 wt modul,Rac1 mut GTP,Cdc42 wt GTP,Rab2 wt GTP
CC(C(=O)N1CCCCC1)N(C)CC(=O)Nc1ccc(Cl)cc1 (stereo not drawn),95,101,98,98,99,97
CCCCCCCCSc1nnc2[nH]c(=O)cc(N)n12,84,.,.,.,69*,.
COC(=O)CSc1nc2cc(Cl)ccc2c(=O)n1C1CCCC1,80,89,90,92,79*,80
COc1cccc(/C=N/Nc2ccc(C(=O)O)cc2)c1O,95,97,96,97,96,94
O=c1c2ccccc2nc2ccc(NCc3cccs3)nn12,79*,74*,91,88,76*,74*
NS(=O)(=O)c1ccc(N2N=C(c3ccccc3)CC2c2cccc(F)c2)cc1 (stereo not drawn),102,106,102,101,61*,100
CN1CCc2ccccc2CC1=O,105,109,104,101,102,102
COc1cc(/C=N/Nc2ccccc2C(F)(F)F)ccc1O,94,94,103,93,90,97
Cc1cc2ccccn2c1C(=O)c1cc([N+](=O)[O-])cc([N+](=O)[O-])c1,45*,32*,24*,37*,42*,42*
N#C/C(=C/c1ccc(-c2cc(C(=O)O)cc(C(=O)O)c2)o1)c1nc2ccccc2s1,75*,70*,86,77*,71*,67*
O=C(Cn1nc2ccccc2n1)N/N=C/c1cc([N+](=O)[O-])ccc1O,73*,61*,82,79*,70*,70*
O=C(N/N=C/c1ccccc1)c1ccc(OCc2ccccc2)cc1,100,103,95,96,99,98
Cc1cccc(OCC(=O)N/N=C/c2ccc3c(c2)OCO3)c1,85,82,92,78*,77*,83
Cc1ccc(-c2nnc3c4ccccc4c(C)nn23)cc1NC(=O)CN1CCOCC1,96,97,95,97,96,94
O=C(O)c1cn(CCOc2ccccc2Cl)c2ccccc12,113,121*[activator],113,115,117,119
CCOC(=O)c1cc([N+](=O)[O-])c([N+](=O)[O-])cc1NC(C)=O,93,96,91,80,78*,91
COc1ccc(-c2nn3c(-c4ccccn4)nnc3s2)cc1OC,80,74*,86,89,82,79*
O=C(O)CCN1C(=O)/C(=C\c2ccc(-c3nc4ccccc4s3)o2)SC1=S,74*,67*,74*,71*,69*,66*
CCOC(=O)c1cnc2c(C#N)cnn2c1N,72*,73*,88,86,77*,73*
S=C(NCCc1ccccn1)Nc1ccccc1Cl,98,99,107,97,99,98
O=c1[nH]c(N/N=C/c2ccc(O)cc2)nc2ccccc12,76*,77*,91,89,83,77*
NC(=O)N=Nc1c(O)[nH]c2c(Br)cc(Br)cc12,78*,69*,83,87,75*,75*
O=C(CCl)Nc1cccn2ncnc12,110,120*[activator],105,102,114,113
Cc1cc2ncn(CCC(=O)NC(C)(C)C)c2cc1C,87,77*,100,88,97,103
c1ccc2[nH]c3cc4ncnc4cc3nc2c1,77*,79*,87,91,83,77*
SMILES,HRas wt GTP bind,Rac1 wt modul,Rab7 wt modul,Rac1 mut GTP,Cdc42 wt GTP,Rab2 wt GTP
CC(=O)Nc1ccc(N2C(=O)c3ccc(C(=O)Nc4nnc(SCc5ccc(F)cc5)s4)cc3C2=O)cc1,73*,99,94,93,97,97
CCOc1ccc(-c2nn(-c3ccccc3)cc2/C=C(\C#N)S(=O)(=O)c2ccccc2)cc1C,106,108,100,105,109,106
O=C(C#Cc1cccc([N+](=O)[O-])c1)c1ccccc1,85,89,92,78*,78*,87
Oc1c(C(Nc2nccs2)c2ccc(C(F)(F)F)cc2)ccc2cccnc12 (stereo not drawn),99,100,105,95,98,99
Cc1ccccc1C(=O)Nc1ccc2c(C#N)c3nc4ccccc4nc3n2c1,80,76*,89,88,88,76*
Cc1ccccc1-c1nnc(-c2ccc(Cl)cc2)o1,98,99,97,97,101,98
Cc1ccc(Cc2cnc(NC(=O)/C(C#N)=C/c3ccc(-c4ccc([N+](=O)[O-])cc4)o3)s2)cc1,82,84,79*,83,82,83
COc1ccc(NC(=O)COC(=O)c2ccc(OCc3c(C)noc3C)cc2)cc1OC,101,103,101,98,102,100
Cc1ccccc1-n1c(SCc2c(C)noc2C)nnc1-c1ccncc1,99,98,98,96,97,95
Cc1nnc(-c2ccccc2)[nH]c1=O,100,100,92,98,99,97
COc1cccc(N2CCN(C(=O)c3cccnc3)CC2)c1,98,95,96,96,99,99
O=C(COc1ncnc2cc([N+](=O)[O-])ccc12)NCCc1ccc(Cl)cc1,84,77*,92,90,81,80
CC1SC(c2ccccc2)N(CC(O)c2ccc([N+](=O)[O-])cc2)C1=O (stereo not drawn),100,100,103,99,98,100
Cc1nc(-c2ccccc2)sc1C(=O)NN,118,128*[activator],104,114,125*[activator],120*[activator]
N#CCCn1cc(C(N)=O)c(-c2cccs2)n1,96,96,96,97,95,94
Cc1cc(C(=O)Cn2nc(C(=O)O)c3ccccc3c2=O)c(C)n1-c1ccc(OC(F)F)cc1,82,90,90,83,79*,80
NS(=O)(=O)c1ccc(-c2ccc(/C=C3\C(=O)Nc4cc(Cl)ccc43)o2)cc1,76*,68*,94,87,73*,76*
Cc1ccc(-n2c(=O)cc(N3CCN(C(=O)c4ccco4)CC3)[nH]c2=O)cc1,106,121*[activator],107,105,102,102
